# Results as given in PubChem BioAssay (NCI).
# This is part of a sample that, as a whole, favours compounds with a hit. Of some 83,000 tested, about 20% had one in any assay.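 For each line, cells grew in 96-well plates with the test compound present at a single concentration for 48 hours.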 Values without a mark were called inactive. Activity calls are given as the source filed them. The calls were made as follows: active = growth percent below 10; inactive = the rest.
# Assays:
# Assay in all cases: NCI-60 one-dose screen, 48 h (100 = growth as untreated, 0 = no growth, -100 = all killed)
# Settings in all cases: 10 µM unless noted
# [1] = test system: NCI-H23 lung
# [2] = test system: NCI-H226 lung
# [3] = test system: NCI-H322M lung
# [4] = test system: HOP-62 NSCLC
# [5] = test system: NCI-H460 lung
# [6] = test system: HOP-92 NSCLC
# [7] = test system: NCI-H522 lung
# [8] = test system: A549/ATCC NSCLC
# [9] = test system: 786-0 renal
# [10] = test system: COLO 205 colon
Compound,growth [1],growth [2],growth [3],growth [4],growth [5],growth [6],growth [7],growth [8],growth [9],growth [10]
CC1(C)CC[C@]2(CO)CC[C@]3(C)[C@](O)([C@H](O)C[C@@H]4[C@@]5(C)CCCNC(C)(C)[C@@H]5CC[C@]43C)[C@@H]2C1,95%,106%,103%,101%,88.8%,94%,92.4%,85.2%,101%,44.2%
CN(C)CCCC1(c2ccc(F)cc2)OCc2cc(-c3csc4ccccc34)ccc21 (stereo not given),48.2%,87.3%,27%,39.2%,-89.9% (active),26.4%,7.99% (active),24.4%,52.8%,-67.8% (active)
O=C(/C=C/c1ccco1)Nc1ncc(Cc2cc(Cl)ccc2Cl)s1,33.4%,39.4%,43.7%,17.8%,3.88% (active),72.4%,-4.32% (active),19.8%,31.4%,-14.2% (active)
COc1cc(-c2cc(-c3ccc(Nc4nc(Nc5ccc(Cl)cc5)nc(Nc5ccc(Cl)cc5)n4)cc3)no2)cc(OC)c1OC,88.3%,78%,80.8%,70.3%,76.2%,37.9%,76.5%,66.7%,72.7%,51.5%
CCn1cc(Cc2cc(C(=O)Nc3cc4cc(OC)c(OC)cc4c(C)n3)ccc2Cl)cn1,52%,30.8%,102%,39.8%,76.3%,47.1%,17.6%,38.9%,51.7%,46.4%
Cc1nc2sc(C(=O)Nc3cccc(Cl)c3C)c(N)c2cc1C(=O)/C=C/c1ccccc1,28.6%,-52.2% (active),19.1%,-11.2% (active),-25.3% (active),1.05% (active),-49.8% (active),10.1%,-51.1% (active),-5.18% (active)
Cc1c2ccccc2nc2cc3c(cc12)[C@H]1CC[C@]2(C)C(=O)CC[C@H]2[C@@H]1CC3,98.5%,91.8%,98.5%,105%,97.3%,86.9%,81.6%,86.5%,98%,109%
COc1cc2ncnc(Nc3ccc(F)c(Cl)c3)c2cc1OCC(=O)N1CCOCC1,90.7%,102%,24.7%,98.1%,99.5%,92.1%,33%,74.8%,78.5%,106%
COc1ccc(CN2C(=O)OC(C)(COC(C)=O)C2=O)cc1 (stereo not given),108%,98.1%,99%,106%,111%,100%,91.4%,94.5%,106%,119%
O=C1OCC2=C1C(c1ccccc1)c1cc3c(cc1N2CCO)OCCO3 (stereo not given),30.9%,15.8%,48.7%,27.3%,5.36% (active),44.5%,-47.4% (active),23.6%,20.8%,-47.6% (active)
CN(C)CCC(CCN(C)C)(C(=O)O)c1ccccc1,107%,106%,103%,94%,104%,84.9%,88.2%,99%,105%,108%
CC(=O)c1c(Nc2cccc(F)c2)[nH]c2c(Cl)cc(Cl)c(Cl)c2c1=O,3.83% (active),-4.3% (active),9.02% (active),-10.1% (active),3.6% (active),-14.2% (active),-8.41% (active),4.98% (active),12.2%,-63.4% (active)
Cn1c(=O)c2[nH]c(SC/C(=N/O)c3ccc(Br)cc3)nc2n(C)c1=O,35.7%,-7.02% (active),34.8%,8.56% (active),20.9%,-72.9% (active),-14.5% (active),60.4%,-68.6% (active),110%
N#Cc1nn(-c2cc(=O)[nH]c3ccc(Br)cc23)c(N)c1C#N,102%,98.4%,93.3%,83.2%,105%,-90.8% (active),78.4%,101%,97.4%,80%
O=c1cc(C(F)(F)F)c2cc(-c3cc4ccccc4c(=O)o3)c(O)cc2o1,54.9%,68.4%,87.6%,82.6%,58.9%,-0.397% (active),31.3%,78.5%,80.2%,107%
Cc1cc(=O)oc2cc(Oc3nc(Br)cn4c(Br)cnc34)ccc12,63.9%,53.6%,76.8%,51.7%,73.9%,37.2%,54.8%,77.8%,29%,113%
COC1C(O)CC(OC2CC(OC3CC(O[C@@H]4C(=O)c5c(cc6cc(OC7CC(OC8CC(O)C(O)C(C)O8)C(O)C(C)O7)c(C)c(O)c6c5O)CC4[C@H](OC)C(=O)O)OC(C)C3O)OC(C)C2O)OC1C (stereo not given in full),6.6% (active),-36.1% (active),14.5%,1.26% (active),13.5%,20.4%,-13.7% (active),8.44% (active),34.7%,14.7%
CC(C)n1c2ccc(Br)cc2c2c3c(c4c5ccccc5ccc4c21)C(=O)NC3=O,93.7%,95.5%,70.9%,94.6%,89.9%,117%,71.9%,98.3%,101%,101%
COc1ccc(C2C3=C(COC3=O)N(CCO)c3cc4c(cc32)OCO4)cc1OC (stereo not given),73.6%,115%,104%,70.6%,95.8%,68.7%,66.2%,90.7%,84%,83.6%
COc1ccc(-c2cn(Cc3cc4ccccc4s3)nn2)cc1OCCN1CCCCC1,78.3%,95.6%,94.2%,84%,90%,50%,91.7%,80.2%,69.1%,60.7%
Nc1c(Cl)cc(/C=C2\C=Cc3ccccc32)cc1Cl,97.4%,98.7%,106%,102%,112%,99.6%,93.1%,92.7%,102%,102%
N[C@@H]1CCC[C@H]1NCCCCN1C(=O)c2cccc3cc([N+](=O)[O-])cc(c23)C1=O,39.3%,11%,41.2%,31.7%,6.71% (active),34.5%,40.6%,22.4%,25%,22.8%
COC1/C=C/OC2(C)Oc3c(C)c(O)c4c(O)c(c(/C=N/N(c5ccccc5)c5ccccc5)c(O)c4c3C2=O)NC(=O)C(C)=C/C=C/C(C)C(O)C(C)C(O)C(C)C(OC(C)=O)C1C (stereo not given),64.3%,-47.9% (active),109%,73.1%,56.5%,79%,37.6%,57%,106%,8.26% (active)
Cc1nc([P+](c2ccccc2)(c2ccccc2)c2ccccc2)c(N2CCCCC2)o1,17.1%,53.9%,78.4%,30.3%,12.7%,16.7%,28.8%,32.8%,60.3%,-45.3% (active)
c1ccc2cc(Cn3cc(CSc4nc5ccccc5s4)nn3)ccc2c1,93.2%,83.8%,97.6%,85.7%,106%,98.7%,86.9%,93.4%,101%,102%
Cc1ccc2nc(-c3ccc(C(=O)N/N=C/c4ccc([N+](=O)[O-])cc4)cc3)[nH]c2c1,101%,104%,104%,108%,102%,91.9%,95.1%,106%,97.6%,108%
